In the library only some 9.2% were active in any assay of this set; here they are far more common.
NPC1 promoter act – NPC1 promoter activation | 320,000 compounds, 2.4% hits | Huh7 NPC1 promoter luciferase reporter, 24 h | Potency, µM (doses to about 9.22 µM), for inactives: at the top dose activation, actives largely listed as activators; note: % of control where 0% means no effect; nearly all actives have a fitted effect of over 60% in size
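In 1536-well qHTS, Huh7 cells harboring an NPC1 promoter–luciferase construct received compound for 24 h; activation was quantified by luminescence following luciferase reagent addition.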
Rab9 prom act – activates the Rab9 promoter; 320,000 compounds, 2.8% hits; Potency, µM (doses to about 9.22 µM), for inactives: top-dose activation, negative = inhibition, hits mostly activators; Huh7 Rab9 promoter-luciferase reporter, luminescence, 24 h; note: % of control where 0% means no effect; nearly all actives have a fitted effect of over 60% in size
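Luminescence from Amplite-detected luciferase (10 minutes, ambient) reports Rab9 promoter activation. Before that, stable Rab9-luciferase Huh7 cells (1500/well, reduced-serum OP-MEM I plus 10% FBS) were exposed to compound for 24 hours at 37C.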
ELG1 genotoxic – genotoxicity induction in ELG1-luciferase HEK293T cells | HEK293T ELG1-luciferase reporter, luminescence, 16 h | Potency, µM (highest dose often 46 µM), for inactives: at the top dose activity change, positive = activation, most hits filed as activators | 330,000 compounds, 1.3% hits | AID 504466; note: % of control where 0% means no effect; nearly all actives have a fitted effect of over 60% in size
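16 hr compound incubation (37 °C, 5% CO2) of HEK293T cells carrying luciferase-tagged ELG1; luciferase then measured by ONE-Glo luminescence after 30 min at RT.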
FLuc modulator – inhibits or activates purified firefly luciferase, miR-21 counter-screen | Potency, µM (top dose mostly 57.5 µM), for inactives: at the top dose activity change, negative = inhibition, actives largely listed as inhibitors | AID 588342 | purified FLuc, Km substrates, luminescence inhibition | 360,000 compounds, 6.9% hits;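 note: plate controls were vehicle for no effect and reference inhibitor for full effect; nearly all actives have a fitted effect of over 55% in size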
Target sequence (P08659 whole entry, looked up): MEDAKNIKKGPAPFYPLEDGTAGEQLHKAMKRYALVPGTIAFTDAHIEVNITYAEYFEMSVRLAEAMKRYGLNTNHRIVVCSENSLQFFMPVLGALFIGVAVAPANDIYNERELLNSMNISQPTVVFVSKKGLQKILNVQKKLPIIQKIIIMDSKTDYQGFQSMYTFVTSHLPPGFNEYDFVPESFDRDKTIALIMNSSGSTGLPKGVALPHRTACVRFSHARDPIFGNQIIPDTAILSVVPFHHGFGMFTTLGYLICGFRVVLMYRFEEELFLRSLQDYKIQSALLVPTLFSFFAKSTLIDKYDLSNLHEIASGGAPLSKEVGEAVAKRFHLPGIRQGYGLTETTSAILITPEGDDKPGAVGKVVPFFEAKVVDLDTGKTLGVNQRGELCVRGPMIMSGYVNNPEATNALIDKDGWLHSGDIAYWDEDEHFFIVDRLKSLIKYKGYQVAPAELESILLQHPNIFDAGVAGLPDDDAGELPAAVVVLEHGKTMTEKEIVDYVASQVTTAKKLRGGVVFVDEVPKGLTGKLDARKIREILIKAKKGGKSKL
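Purified P. pyralis luciferase (10nM final) with 10uM D-luciferin and 10uM ATP (Km levels) in 50mM Tris acetate pH 7.5, 10mM Mg acetate, 0.01% Tween-20, 0.05% BSA; qHTS 6-point titration, ~60 µM downward; luminescence read.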
SMN2 splice enh – increases expression of the SMN2 splice variant; HEK293 SMN2-luciferase splicing reporter, luminescence, 30-36 h; AID 1458; 210,000 compounds, 2.8% hits; Potency, µM (doses to about 46.1 µM), inactives show at the highest dose activity change, positive = activation, hits mostly activators; note: % of control where 0% means no effect; nearly all actives have a fitted effect of over 55% in size
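qHTS luciferase splicing reporter: luminescence rises when SMN2 exon 7 is included in transfected HEK293 cells. Compound exposure lasted 30-36 h at 37C, with 4.5 mM final sodium butyrate as control, followed by a ONE-Glo read.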
ELG1 DNA repair – inhibitors of ELG1-dependent DNA repair in HEK293T cells. HEK293T ELG1-luciferase reporter, luminescence, 16 h; DNA damage induced by 5-fluorouridine. 330,000 compounds, 2.3% hits. Potency, µM (doses to about 46.1 µM), without a hit: at the highest dose activity change, negative = inhibition, most hits filed as inhibitors; note: % is set by controls: 0 for no effect and ±100 for the full control effect; nearly all actives have a fitted effect of over 55% in size
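HEK293T cells expressing luciferase-tagged ELG1 (2,000/well) received 5-Fluorouridine plus compound or DMSO for 16 hr at 37 °C. Luciferase was read by ONE-Glo luminescence after 30 min at room temperature.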
* hit, by the source's call; u = inconclusive; x = not tested or not shown. Calls come from the whole dose curve; as a rule, active = well fitted curve in the direction sought with a large enough effect; inconclusive = small, poorly fitted or top-dose-only effect, or another doubt; inactive = no such curve, though single readings can be large; an effect the other way counts as inactive or inconclusive. Potency is the fitted concentration of half-maximal effect.

SMILES	NPC1 promoter act	Rab9 prom act	ELG1 genotoxic	FLuc modulator	SMN2 splice enh	ELG1 DNA repair
Cc1ccc(/C(N)=N/OC(=O)c2cc(-c3ccccc3)nc3ccccc23)cc1	0%	-1%	0%	13µM*	7%	3%
CC(C)Cc1nccs1	-2%	0%	-10%	0%	11%	4%
COc1ccc2cc(-c3cccnc3)ncc2c1	2.2µM*	u	u	3.8µM*	x	u
S=C(Nc1ccc(Cl)cc1)Nc1ccc2c(c1)OCCO2	u	u	11%	11µM*	x	u
Cc1ccc2oc(=O)c(/C=C(\O)c3ccccc3)nc2c1	0%	-2%	-5%	u	15%	-13%
O=C(/C=C/c1ccc2c(c1)OCO2)c1ccco1	26%	u	u	2.1µM*	2%	u
CC(C)CC(=O)Nc1ccc2c(c1)oc1ccccc12	1µM*	1µM*	19%	2.1µM*	5.6µM*	u
COc1ccc(NC(=O)c2cccc(N3C(=O)C4C5C=CC(C6CC56)C4C3=O)c2)c(OC)c1 (stereo not given)	-3%	-5%	-12%	u	x	u
COc1cc(/C=C/c2ccccc2)oc(=O)c1	x	x	x	x	8.9µM*	x
O=C(c1cn(-c2ccccc2)nc1-c1cccs1)N1CCN(c2ccccn2)CC1	-4%	3%	-18%	3.8µM*	-36%	u
CC1CCN(C(=O)CN2C(=O)C(C)(C)Oc3ccc(C(=O)NC(C)C)cc32)CC1	-6%	0%	1%	0%	x	2%
Cc1cc(C)c2nc(N(CCCN(C)C)C(=O)C3=COCCO3)sc2c1	-5%	3%	11%	3%	x	23%
S=C(Nc1ccc(Nc2ccccc2)cc1)Nc1ccccn1	-12%	-6%	u	u	-68%	12%
Cc1nn(-c2ccccc2)c(C)c1-c1cc(C(=O)N/N=C/c2ccc(O)cc2)[nH]n1	-1%	1%	-6%	21µM*	x	u
O=C(COc1ccc(Br)cc1)N1CCc2ccccc21	u	2.8µM*	u	9.5µM*	x	u
S=C(Nc1ccc2nsnc2c1)NC1CCCCC1	20%	19%	-2%	21µM*	u	u
COc1ccc2nc(SCC(=O)N3CCCCCC3)c(C#N)cc2c1	19%	27%	0%	u	6%	0%
CC(C)CC(=O)N1c2nc(C(C)C)nn2C2(CCCCC2)[C@@H]2CCCC[C@@H]21	x	x	x	-1%	x	x
CCn1cc(C(=O)O)c(=O)c2cnc(N3CCN(C(=S)Nc4ccccc4Cl)CC3)nc21	-28%	-25%	-9%	3%	x	12µM*
Cc1cccc(N2CCc3c2nc2ccc(Br)cc2c3N)c1	-1%	3%	-6%	8.5µM*	-9%	u
Cc1ccc(C(=O)Nc2cccc3cccnc23)cc1Cl	x	x	x	11µM*	-13%	x
Cn1c(N/N=C/c2c[nH]c3ccccc23)nc2ccccc21	u	u	7%	1.5µM*	-109%	u
COc1ccc(-c2nc(SCC(=O)Nc3cccc(C(C)=O)c3)n[nH]2)cc1	x	x	x	6.7µM*	x	x
C/C(=N\NC(=O)c1ccc(Cl)cc1)c1cccc(NC(=O)c2cccnc2)c1	22%	u	-2%	3µM*	u	u
CCCCCn1c(=N)n(CC(O)COc2cccc(C)c2)c2ccccc21 (stereo not given)	x	x	x	5%	-34%	x
SMILES	NPC1 promoter act	Rab9 prom act	ELG1 genotoxic	FLuc modulator	SMN2 splice enh	ELG1 DNA repair
O=C(c1ccccc1)c1cc2ccccc2o1	u	u	u	15µM*	-6%	u
CN1CCS/C1=C/C=C1/SC(=S)N(Cc2ccccc2)C1=O	18%	u	u	u	23%	u
COc1ccc2ccc(Oc3ncccn3)cc2c1	9%	u	15%	-24%	18%	u
Cc1ccnc(NC(=O)c2cccc(NC(=O)COc3ccccc3)c2)c1	-3%	4%	4%	17µM*	29%	12%
COc1cc(CCC(=O)NNC(=O)c2cccc(Cl)c2)cc(OC)c1OC	-1%	-5%	7%	-1%	x	10%
N#Cc1c(-c2ccccc2)c(C#N)c2nc3ccccc3n2c1N	-3%	-9%	1%	3%	-12%	-15%
O=S(=O)(Nc1nc2ccccc2nc1NCc1ccco1)c1ccccc1	-1%	-7%	-7%	1%	14%	-13%
O=C(c1ccccc1)c1ccc2c(c1)OCCOCCOCCOCCO2	7%	-4%	-4%	-5%	x	u
CCN(CC)c1ccc2cc(C=O)c(=O)oc2c1	x	x	x	-18%	-3%	x
CC(C)(C)C(=O)Nc1ccc(C(=O)Nc2cccnc2)cc1	u	4µM*	21µM*	21µM*	u	u
COC(=O)c1sccc1NC(=O)CC1C(=O)NCCN1C(=O)Nc1ccccc1 (stereo not given)	2%	-4%	0%	3%	x	u
COc1cc(-c2cc3nc(C)c(C)c(=O)n3[nH]2)cc(OC)c1OC	0%	-6%	0%	-5%	-4%	u
Cc1cccc(/C=N/NC(=O)c2cccc(NC(=O)c3ccccc3)c2)n1	1%	8%	0%	11µM*	x	-2%
CCCn1nnc(NC(=O)c2ccc(-c3ccccc3)cc2)n1	2.5µM*	2.5µM*	u	9.5µM*	u	u
COC(=O)[C@H](Cc1ccccc1)NC(=O)O[C@@H]1C(=O)c2cc(OC)ccc2O[C@H]1c1ccc(OC)c(Br)c1	0%	-3%	1%	-9%	1%	2.9µM*
O=C(COc1ccc(Cl)cc1Cl)c1ccc[nH]1	u	u	u	17µM*	x	u
Cc1ccc(-c2cc(C(=O)Oc3ccc(C#N)cc3)no2)cc1	x	x	x	-21%	x	x
Nc1nc(-c2ccc(Cl)cc2)nnc1-c1ccc(Br)cc1	1.8µM*	1.1µM*	u	u	x	u
Cc1ccc(C(=O)N2CC(C)SC2=Nc2cccc(S(=O)(=O)N(C)C)c2)cc1 (stereo not given)	-5%	-5%	-5%	-7%	-7%	-17%
O=C(Nc1cc(-c2ccccc2)[nH]n1)c1ccccc1F	1.8µM*	1.4µM*	u	8.5µM*	x	u
Nc1ccc2nc(SCc3cccc(F)c3)sc2c1	u	4.5µM*	u	4.8µM*	13µM*	u
O=C(Nc1ccc(-c2cc(C(F)(F)F)nn2-c2ccccc2)cc1)c1cccc(F)c1	x	x	x	-6%	-46%	x
CC(=O)NC12CC3CC(C1)CC(C(=O)N1CCN(S(=O)(=O)c4cccc(C(F)(F)F)c4)CC1)(C3)C2	0%	-2%	1%	11%	x	2%
O=C(CSc1ncnc2sc3c(c12)CCCC3)N1CCC(c2noc3ccc(F)cc23)CC1	-7%	-7%	-5%	2%	-50%	-15%
Cc1cc(C2=NNC(=Nc3ccc(S(=O)(=O)N4CCOCC4)cc3)SC2)c(C)n1C	2%	-3%	0%	-17%	x	0%
